# Laboratory results taken from the supplement of paper PMC12282887.
# ± gives the standard deviation of the averaged measurements.
# Key:
# Experiment in all cases: promoter activity interaction Z-score (Lux/OD deviation from empty-vector control); higher = stronger promoter induction by the compound
# [1] = system: E. coli BW25113 acrABp lux reporter
# Procedure, shortened: (§1)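 E. coli BW25113, as wild type or one of three single-gene deletion strains, carried low-copy luxCDABE promoter reporters and grew in 40 µl LB Lennox in 384-well plates at 37°C, with OD600 and luminescence read every 30 min for 12 h. Each compound was run at four 1:2 dilutions in biological duplicates, integration spanned 0–8 h for wild type and 1–9 h for deletion strains, and wells under 10% of the median growth value were dropped. The score is the Z-transformed residual of growth-normalised luminescence fitted against a control.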
# [2] = system: E. coli BW25113 marRABp lux reporter
# Procedure, shortened: as §1
# [3] = system: E. coli BW25113 micFp lux reporter
# Procedure, shortened: as §1
# [4] = system: E. coli BW25113 ompFp lux reporter
# Procedure, shortened: as §1
# [5] = system: E. coli BW25113 robp lux reporter
# Procedure, shortened: as §1
# [6] = system: E. coli BW25113 soxSp lux reporter
# Procedure, shortened: as §1
# [7] = system: E. coli BW25113 tolCp lux reporter
# Procedure, shortened: as §1
# [8] = 13.5 µg/ml, genetic background: wild type
# [9] = 13.5 µg/ml, genetic background: ΔmarA
# [10] = 13.5 µg/ml, genetic background: Δrob
# [11] = 13.5 µg/ml, genetic background: ΔsoxS
# [12] = 26.9 µg/ml, genetic background: wild type
# [13] = 26.9 µg/ml, genetic background: ΔmarA
# [14] = 26.9 µg/ml, genetic background: Δrob
# [15] = 26.9 µg/ml, genetic background: ΔsoxS
# [16] = 53.9 µg/ml, genetic background: wild type
# [17] = 53.9 µg/ml, genetic background: ΔmarA
# [18] = 53.9 µg/ml, genetic background: Δrob
# [19] = 53.9 µg/ml, genetic background: ΔsoxS
# [20] = 107.7 µg/ml, genetic background: wild type
# [21] = 107.7 µg/ml, genetic background: ΔmarA
# [22] = 107.7 µg/ml, genetic background: Δrob
# [23] = 107.7 µg/ml, genetic background: ΔsoxS
structure (smiles),measurement,setting,value
CC(=O)O[C@H]1C[C@@]2(C)[C@@H](C[C@@H](O)[C@H]3[C@@]4(C)CC[C@@H](O)[C@@H](C)[C@@H]4CC[C@@]32C)/C1=C(\CCC=C(C)C)C(=O)O [Fusidic acid],promoter activity interaction Z-score,[1]; [8],-0.2451 ± 0.00049
same,promoter activity interaction Z-score,[1]; [9],0.318 ± 0.51
same,promoter activity interaction Z-score,[1]; [10],0.252 ± 0.008
same,promoter activity interaction Z-score,[1]; [11],0.129 ± 0.4
same,promoter activity interaction Z-score,[1]; [12],0.0211 ± 0.13
same,promoter activity interaction Z-score,[1]; [13],0.239 ± 0.78
same,promoter activity interaction Z-score,[1]; [14],0.206 ± 0.18
same,promoter activity interaction Z-score,[1]; [15],0.227 ± 0.21
same,promoter activity interaction Z-score,[1]; [16],0.215 ± 0.26
same,promoter activity interaction Z-score,[1]; [17],-0.794 ± 0.83
same,promoter activity interaction Z-score,[1]; [18],0.292 ± 0.025
same,promoter activity interaction Z-score,[1]; [19],0.624 ± 0.086
same,promoter activity interaction Z-score,[1]; [20],0.448 ± 0.38
same,promoter activity interaction Z-score,[1]; [21],-0.757 ± 0.87
same,promoter activity interaction Z-score,[1]; [22],0.221 ± 0.22
same,promoter activity interaction Z-score,[1]; [23],0.66 ± 0.14
same,promoter activity interaction Z-score,[2]; [8],-0.438 ± 0.029
same,promoter activity interaction Z-score,[2]; [9],0.0154 ± 0.048
same,promoter activity interaction Z-score,[2]; [10],-0.0451 ± 0.073
same,promoter activity interaction Z-score,[2]; [11],0.0686 ± 0.1
same,promoter activity interaction Z-score,[2]; [12],0.0382 ± 0.39
same,promoter activity interaction Z-score,[2]; [13],0.3 ± 0.31
same,promoter activity interaction Z-score,[2]; [14],0.0321 ± 0.089
same,promoter activity interaction Z-score,[2]; [15],0.122 ± 0.072
same,promoter activity interaction Z-score,[2]; [16],0.384 ± 0.077
same,promoter activity interaction Z-score,[2]; [17],0.457 ± 0.14
same,promoter activity interaction Z-score,[2]; [18],0.307 ± 0.22
same,promoter activity interaction Z-score,[2]; [19],0.418 ± 0.13
same,promoter activity interaction Z-score,[2]; [20],0.539 ± 0.64
same,promoter activity interaction Z-score,[2]; [21],0.236 ± 0.49
same,promoter activity interaction Z-score,[2]; [22],0.523 ± 0.97
same,promoter activity interaction Z-score,[2]; [23],1.17 ± 0.92
same,promoter activity interaction Z-score,[3]; [8],-0.214 ± 0.048
same,promoter activity interaction Z-score,[3]; [9],-0.0141 ± 0.037
same,promoter activity interaction Z-score,[3]; [10],-0.006 ± 0.044
same,promoter activity interaction Z-score,[3]; [11],-0.317 ± 0.02
same,promoter activity interaction Z-score,[3]; [12],-0.0316 ± 0.083
same,promoter activity interaction Z-score,[3]; [13],0.0308 ± 0.044
same,promoter activity interaction Z-score,[3]; [14],0.011 ± 0.0025
same,promoter activity interaction Z-score,[3]; [15],-0.033 ± 0.14
same,promoter activity interaction Z-score,[3]; [16],0.0882 ± 0.31
same,promoter activity interaction Z-score,[3]; [17],-0.146 ± 0.084
same,promoter activity interaction Z-score,[3]; [18],0.0235 ± 0.18
same,promoter activity interaction Z-score,[3]; [19],0.413 ± 0.28
same,promoter activity interaction Z-score,[3]; [20],-0.681 ± 0.064
same,promoter activity interaction Z-score,[3]; [21],-0.356 ± 0.068
same,promoter activity interaction Z-score,[3]; [22],-0.293 ± 0.013
same,promoter activity interaction Z-score,[3]; [23],-0.184 ± 0.18
same,promoter activity interaction Z-score,[4]; [8],-0.312 ± 0.41
same,promoter activity interaction Z-score,[4]; [9],0.0814 ± 0.3
same,promoter activity interaction Z-score,[4]; [10],0.107 ± 0.54
same,promoter activity interaction Z-score,[4]; [11],-0.462 ± 0.18
same,promoter activity interaction Z-score,[4]; [12],-0.129 ± 0.58
same,promoter activity interaction Z-score,[4]; [13],0.219 ± 0.59
same,promoter activity interaction Z-score,[4]; [14],0.223 ± 0.2
same,promoter activity interaction Z-score,[4]; [15],-0.211 ± 0.02
same,promoter activity interaction Z-score,[4]; [16],-0.237 ± 0.057
same,promoter activity interaction Z-score,[4]; [17],-0.149 ± 0.12
same,promoter activity interaction Z-score,[4]; [18],-0.602 ± 0.36
same,promoter activity interaction Z-score,[4]; [19],-0.00876 ± 0.4
same,promoter activity interaction Z-score,[4]; [20],-1.9 ± 0.91
same,promoter activity interaction Z-score,[4]; [21],-1.77 ± 0.15
same,promoter activity interaction Z-score,[4]; [22],-2.39 ± 0.61
same,promoter activity interaction Z-score,[4]; [23],-1.36 ± 0.43
same,promoter activity interaction Z-score,[5]; [8],-0.978 ± 0.39
same,promoter activity interaction Z-score,[5]; [9],-0.301 ± 0.26
same,promoter activity interaction Z-score,[5]; [10],0.242 ± 0.41
same,promoter activity interaction Z-score,[5]; [11],-0.23 ± 0.61
same,promoter activity interaction Z-score,[5]; [12],-0.593 ± 0.31
same,promoter activity interaction Z-score,[5]; [13],-0.113 ± 0.0094
same,promoter activity interaction Z-score,[5]; [14],0.3 ± 0.32
same,promoter activity interaction Z-score,[5]; [15],0.424 ± 1.6
same,promoter activity interaction Z-score,[5]; [16],-1.1 ± 0.35
same,promoter activity interaction Z-score,[5]; [17],-0.572 ± 0.84
same,promoter activity interaction Z-score,[5]; [18],-0.82 ± 0.47
same,promoter activity interaction Z-score,[5]; [19],-0.24 ± 0.27
same,promoter activity interaction Z-score,[5]; [20],-2.27 ± 0.22
same,promoter activity interaction Z-score,[5]; [21],-1.34 ± 0.73
same,promoter activity interaction Z-score,[5]; [22],-1.46 ± 0.021
same,promoter activity interaction Z-score,[5]; [23],-1.76 ± 0.91
same,promoter activity interaction Z-score,[6]; [8],-0.189 ± 0.017
same,promoter activity interaction Z-score,[6]; [9],0.127 ± 0.11
same,promoter activity interaction Z-score,[6]; [10],0.138 ± 0.11
same,promoter activity interaction Z-score,[6]; [11],0.0742 ± 0.26
same,promoter activity interaction Z-score,[6]; [12],-0.0314 ± 0.05
same,promoter activity interaction Z-score,[6]; [13],0.331 ± 0.089
same,promoter activity interaction Z-score,[6]; [14],0.221 ± 0.14
same,promoter activity interaction Z-score,[6]; [15],0.0543 ± 0.37
same,promoter activity interaction Z-score,[6]; [16],0.0312 ± 0.095
same,promoter activity interaction Z-score,[6]; [17],0.0894 ± 0.086
same,promoter activity interaction Z-score,[6]; [18],0.0824 ± 0.045
same,promoter activity interaction Z-score,[6]; [19],0.2418 ± 0.00036
same,promoter activity interaction Z-score,[6]; [20],0.133 ± 0.093
same,promoter activity interaction Z-score,[6]; [21],0.303 ± 0.013
same,promoter activity interaction Z-score,[6]; [22],0.683 ± 0.014
same,promoter activity interaction Z-score,[6]; [23],1.13 ± 0.34
same,promoter activity interaction Z-score,[7]; [8],0.0553 ± 0.57
same,promoter activity interaction Z-score,[7]; [9],0.818 ± 0.39
same,promoter activity interaction Z-score,[7]; [10],0.166 ± 0.013
same,promoter activity interaction Z-score,[7]; [11],0.269 ± 0.96
same,promoter activity interaction Z-score,[7]; [12],-0.129 ± 0.34
same,promoter activity interaction Z-score,[7]; [13],0.688 ± 0.72
same,promoter activity interaction Z-score,[7]; [14],-0.187 ± 0.52
same,promoter activity interaction Z-score,[7]; [15],0.868 ± 0.14
same,promoter activity interaction Z-score,[7]; [16],0.388 ± 0.25
same,promoter activity interaction Z-score,[7]; [17],-0.396 ± 0.26
same,promoter activity interaction Z-score,[7]; [18],-0.151 ± 1.6
same,promoter activity interaction Z-score,[7]; [19],-0.374 ± 0.68
same,promoter activity interaction Z-score,[7]; [20],-1.44 ± 0.11
same,promoter activity interaction Z-score,[7]; [21],-0.24 ± 0.18
same,promoter activity interaction Z-score,[7]; [22],-0.656 ± 0.49
same,promoter activity interaction Z-score,[7]; [23],0.133 ± 0.45
